PubChem BioAssay AID2315 (National Center for Advancing Translational Sciences (NCATS), 2010)
Among all 290,000 compounds or so, about 27,000 (9.3%) were called active. This is one part of a sample in which actives are shown more often than they occur. Rule as the data show it: active = inhibition mostly above about 28% (no sharp cut-off); inactive = mostly below about 43%.

Assay: A qHTS for Small Molecule Inhibitors of Shiga Toxin; also: 0% is about no effect
Details: Vero cells, Shiga toxin protein synthesis inhibition reporter; at 38.7 µM, active compounds read high

Row | SMILES | inhibition
1 | NS(=O)(=O)c1ccc(NC(=S)NNC(=O)c2cccs2)cc1 | 107% (active)
2 | CC(=O)c1ccc(NC(=O)CSC(=S)N2CCCC2)cc1 | -2.78% (inactive)
3 | CCC(NC(=O)c1ccccc1NC(=O)c1ccccc1)C(=O)NNC(=O)CSc1nc2ccccc2o1 (stereo unspecified) | 23.3% (active)
4 | COc1cc(C2NC(=O)NC(c3ccccc3)=C2C(C)=O)c(Br)cc1OCC(N)=O (stereo unspecified) | -4.39% (inactive)
5 | CN(Cc1ccccn1)Cc1nc(-c2ccc(Cl)cc2)no1 | 31.7% (inactive)
6 | Cc1nc(N2CCN(c3ccccn3)CC2)c2c(C)c(C(=O)Nc3ccc(F)cc3)sc2n1 | -7.13% (inactive)
7 | CCc1ccc(-c2nc(SCC(=O)NC3CCCC3)n[nH]2)cc1 | 22.7% (active)
8 | N/C(=N\OC(=O)CCC1CCCCC1)c1ccccn1 | 84.9% (active)
9 | O=C(NCc1ccccc1Cl)c1ccc2c(=O)n(CC3CCCO3)c(=S)[nH]c2c1 (stereo unspecified) | 28.6% (inactive)
10 | CCCNC(=O)c1ccc(N2CCC3(CC2)CC(c2ccc(Cl)cc2)=NO3)c([N+](=O)[O-])c1 | 0.364% (inactive)
11 | CC(=O)c1c(C)n(-c2ccc(C)cc2)c2ccc(O)cc12 | -16.2% (inactive)
12 | CCn1cc(C(=O)N[C@@H](C)C(=O)NCCO)c(=O)c2cc3c(cc21)OCO3 | -6.09% (inactive)
13 | Cc1c(N=Nc2ccc(N(C)C)cc2)c(=O)n(-c2ccccc2)n1C | 55.4% (active)
14 | Cc1cccc(NC(=O)CSc2nc3[nH]ncc3c(=O)[nH]2)c1 | -11.6% (inactive)
15 | CC(=O)Nc1cccc(NC(=O)CSc2nccn2Cc2ccc(F)cc2)c1 | -6.32% (inactive)
16 | COCn1c(COc2ccccc2)nc2ccccc21 | 13.8% (active)
17 | COc1cc(/C=N/O)ccc1OCc1ccc([N+](=O)[O-])cc1 | 82.1% (active)
18 | CCn1cc(S(=O)(=O)c2cccc(C)c2)c(=O)c2cc(F)c(N3CCN(C)CC3)cc21 | 4.57% (inactive)
19 | O=C(OC1CCOC1=O)c1ccc(-c2nc3ccccc3s2)s1 (stereo unspecified) | 38.6% (active)
20 | COc1nc(-c2ccc(Cl)cc2)ccc1-c1noc(-c2cccs2)n1 | -10.5% (inactive)
21 | Cc1cccc(N(Cc2ccccc2)C(=O)c2ccccc2F)c1 | 41.2% (inactive)
22 | CCNc1nc(NCC)nc(N/N=C/c2ccc(O)c(OC)c2)n1 | -4.76% (inactive)
23 | Cc1nn(Cc2ccc(Cl)c(Cl)c2)c(C)c1NC(=O)c1cc(C2CC2)on1 | 12.5% (inactive)
24 | O=C(OCC(=O)c1cccs1)c1ccc([N+](=O)[O-])o1 | 41.9% (inactive)

Row | SMILES | inhibition
25 | Cc1cc(C)nc(N/N=C/c2c(CO)cnc(C)c2O)n1 | 3.16% (inactive)
26 | O=C(NC1CCCC1)C(c1ccco1)N(C(=O)c1ccco1)c1ccc(F)cc1 (stereo unspecified) | 8.42% (inactive)
27 | Cn1c(/C(C#N)=C2/CCCCCN2)nc2ccccc21 | 9.28% (inactive)
28 | COc1ccc(-c2noc(COc3ccc(Cl)c(C)c3)n2)cc1 | 25.5% (active)
29 | COc1ccc(C(=O)COC(=O)CNC(=O)c2cccs2)cc1Br | -12% (inactive)
30 | NNC(=O)CNC(c1ccccc1)c1cc(Cl)ccc1NC(=O)c1ccccc1 (stereo unspecified) | -4.52% (inactive)
31 | O=C(NCc1ccccc1Cl)C1CCCN1S(=O)(=O)c1ccc(F)cc1 (stereo unspecified) | -12.5% (inactive)
32 | COc1cc(/C=N/NC(=S)Nc2cccnc2)cc(OC)c1O | -4.42% (inactive)
33 | CCOC(=O)c1c(C)[nH]c2c1-c1ccccc1C(=O)C2=O | 31.2% (inactive)
34 | CCOc1ccc(NC(=O)COc2ccc(S(=O)(=O)N3CCCC3)cc2)cc1 | 22.6% (inactive)
35 | O=C1CSC(=S)N1c1ccc(O)cc1 | -10.4% (inactive)
36 | C/C(=N\NC(=O)Cc1ccc(F)cc1)c1ccc(F)cc1 | 11.6% (inactive)
37 | COC(=O)c1cc(C(=O)NC(C)C2CC3CCC2C3)cc([N+](=O)[O-])c1 (stereo unspecified) | -13% (inactive)
38 | O=C(Nc1nnc(-c2ccccc2)o1)c1cc(-c2cccs2)nc2ccccc12 | -9.05% (inactive)
39 | O=C(Nc1ccc(Cl)cn1)Nc1cccs1 | 65.7% (active)
40 | CCOc1ccccc1C1CC(c2cccc(NS(C)(=O)=O)c2)=NN1C(=O)c1ccccc1 (stereo unspecified) | 3.98% (inactive)
41 | Nn1c(SCc2ccccc2)nnc1C1CCCCC1 | 101% (active)
42 | Oc1cccc(/C=N/Nc2ccc(Cl)nn2)c1O | 60.3% (active)
43 | Nc1nnnn1/N=C/c1cccs1 | -9.54% (inactive)
44 | COc1cc(/C=N\Nc2nc(-c3cccs3)c(NC(C)=O)s2)ccc1O | 34% (inactive)
45 | Cc1ccccc1C(=O)N1CCN(c2ccc(NC(=O)c3cccs3)cc2)CC1 | -18.3% (inactive)
46 | COC(=O)c1ccc2c(=O)n(CCN3CCOCC3)c(SCC(=O)Nc3cccc(OC)c3)nc2c1 | -7.42% (inactive)
47 | NS(=O)(=O)c1ccc(CCNC(=O)c2ccc(Cl)cc2[N+](=O)[O-])cc1 | 12.8% (inactive)
48 | COc1cccc(N(CC(=O)NC2CCCC2)C(=O)Cn2nnc(-c3ccc(C)o3)n2)c1 | 5.05% (inactive)

Row | SMILES | inhibition
49 | Cc1cc(=O)oc2c(C)c(OCC(=O)NCCc3ccc(S(N)(=O)=O)cc3)ccc12 | -5.85% (inactive)
50 | O=C(Nc1ccc(O)cc1)c1ccc(NC(=O)c2ccco2)cc1 | 32.1% (active)
51 | CCOC(=O)c1ccccc1CN1C(=O)c2ccccc2S1(=O)=O | -3.65% (inactive)
52 | Cc1cccc(N2CCN(c3ccc(C(N)=O)cc3[N+](=O)[O-])CC2)c1C | 5.45% (inactive)
53 | O=C(NCc1ccncc1)C1CCN(C(=O)c2cccc(Cl)c2)CC1 | 4.24% (inactive)
54 | CCOc1ccc(CN2CCN(Cc3c[nH]c4ccccc34)CC2)cc1 | -7.52% (inactive)
55 | Fc1cccc2ncnc(OCc3ccccc3)c12 | 5.51% (inactive)
56 | Cc1cccc(NS(=O)(=O)c2ccc(-c3cnc(C4CC4)o3)cc2)c1 | 14.4% (inactive)
57 | COc1ccc(C)cc1NC(=O)NCCCCc1ccccc1 | 14.6% (inactive)
58 | CC(C)(C)C(=O)Nc1ccc(-c2cn3cccnc3n2)cc1 | 32.2% (inactive)
59 | Cc1ccc(-c2nnc(-c3ccc(NC(=O)c4cccs4)cc3)o2)cc1 | -3.6% (inactive)
60 | CC(=O)Nc1ccc(S(=O)(=O)Nc2nccc(/C=C/c3ccccc3F)n2)cc1 | 21.8% (inactive)
61 | Cc1cccc(CCNS(=O)(=O)c2ccc3c(c2)NC(=O)CO3)c1 | -6.16% (inactive)
62 | O=S(=O)(NC1CCCCC1N1CCN(c2ccccc2F)CC1)c1ccccc1 (stereo unspecified) | -13.8% (inactive)
63 | COc1cc(/C(=C/c2ccccc2)c2ccccc2)c2c(c1)oc1ccccc12 | -7.7% (inactive)
64 | Cc1ccc(C)c(C(C)NC(=O)C2CCCO2)c1 (stereo unspecified) | -10.5% (inactive)
65 | Cc1ccc(S(=O)(=O)NCC2CCC(C(=O)N3CCOCC3)CC2)cc1 (stereo unspecified) | -3.33% (inactive)
66 | CCOCCCNC(=O)C(NC(=O)CNC(=O)c1ccccc1)c1ccc(OC)cc1 (stereo unspecified) | -6.33% (inactive)
67 | O=C1CCCN2N=C(SCC(=O)Nc3ccc(Br)cc3)SC2=N1 | -4.09% (inactive)
68 | Cc1cc(=O)[nH]c(SCc2cccc(F)c2)n1 | -4.74% (inactive)
69 | O=C(CCc1nnc(Cc2ccc3c(c2)OCO3)o1)NCCc1ccccc1Cl | -5.99% (inactive)
70 | CC1=CC2=NC(=O)/C(=C/c3coc4ccccc4c3=O)C(=N)N2O1 | 11.7% (inactive)
71 | COc1ccc(N2CCN(C(=O)CSc3nnc4ncccn34)CC2)cc1 | -8.3% (inactive)
72 | Oc1ccc(CN2CCN(c3ncccn3)CC2)cc1 | -3.72% (inactive)

Row | SMILES | inhibition
73 | CN(C)c1ccc(-c2nnc(-c3cccnc3)o2)cc1 | 104% (active)
74 | COc1ccc(-c2nn(-c3ccccc3)cc2/C=C\C(=O)Nc2ccc(C(=O)O)cc2)cc1 | -20.1% (inactive)
75 | Cc1nn(C)c(Cl)c1CN1CCC(Oc2ccc(C(=O)N3CCCC3)cc2)CC1 | -30.4% (inactive)
76 | COc1ccccc1C(=O)N(C1=NC(C)CS1)c1ccc(Cl)cc1 (stereo unspecified) | -5.01% (inactive)
77 | O=C(NC(=O)c1ccccc1)Nc1ccccc1O | 105% (active)
78 | Cc1cc(NC(=O)CN2CCCCC2C)nc2c1c(=O)oc1ccccc12 (stereo unspecified) | -0.755% (inactive)
79 | Cc1ccc(/C=N/NC(=O)CSc2nc3ccccc3o2)cc1 | 83.9% (active)
80 | Cc1ccc(NC(=O)C2CCCN2C(=O)OCc2ccccc2)cc1C (stereo unspecified) | -4.8% (inactive)
81 | C=CCN1C(=NC(=O)COc2ccccc2)SC2CS(=O)(=O)CC21 (stereo unspecified) | -9.63% (inactive)
82 | COC(=O)c1ccc(CSc2nncn2C)cc1 | 177% (active)
83 | COC(=O)c1cc(OCC(=O)NC2CCCc3ccccc32)cc(C(=O)OC)c1 (stereo unspecified) | -5.73% (inactive)
84 | OCCN1CCN(C(=S)c2ccc(-c3ccccc3)cc2)CC1 | 0.879% (inactive)
85 | Cc1ccc(C(=O)c2ccc(N3CCN(C)CC3)c([N+](=O)[O-])c2)cc1 | 76.3% (active)
86 | O=C(CN1CCN(c2cccc(Cl)c2)CC1)Nc1ccc(S(=O)(=O)N2CCOCC2)cc1 | -9.51% (inactive)
87 | Cc1ccc(NNC(=O)c2cccs2)cc1Cl | 22.1% (inactive)
88 | CC(=O)Nc1ccc(NC(=O)c2sc3nc4c(c(-c5ccc(C)cc5)c3c2N)CCC4)cc1 | -4.09% (inactive)
89 | COc1ccc2c(c1)c1nc3n(c(=O)c1n2CC(=O)Nc1ccccc1)CCS3 | 10.6% (inactive)
90 | O=C(NCCNc1ccccc1[N+](=O)[O-])c1ccccc1F | 61.5% (active)
91 | CCCOc1ccc(C2=CSC3=NCCN23)cc1Cl | -7.6% (inactive)
92 | CCn1c(=O)n(CC)c2cc(N3CCCC3)c(NC(=O)c3ccccc3Br)cc21 | -6.78% (inactive)
93 | S=c1[nH]nc(Nc2ccccc2)s1 | -13.5% (inactive)
94 | COC(=O)CN1C(=O)[C@H]2[C@@H](/C=C/c3ccccc3)N3C(=O)CN(Cc4ccccc4)C(=O)[C@@]3(Cc3ccccc3)[C@H]2C1=O | -2.54% (inactive)
95 | CCOC(=O)N1CCN(C(=O)CNC(=O)Cc2ccc(Cl)cc2)CC1 | -2.93% (inactive)
96 | CCCCc1nc2cc(C(=O)N3CCCCC3CCO)ccc2o1 (stereo unspecified) | 105% (active)
